Assay outcomes (PubChem BioAssay)
NIH3T3 tox: Cytotoxic Profiling in NIH 3T3 Cell Line of Diverse Libraries Using Quantitative High-Throughput Screening; NIH 3T3 viability, CellTiter-Glo ATP luminescence, 48-72 h; hit rate 4.3% among 94,000; Potency, µM (top dose mostly 96.7 µM), usual class: inhibitors; note: nearly all actives have a fitted effect of over 55% in size
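ATP-dependent luminescence (CellTiter-Glo) served as the viability signal for NIH 3T3 cells treated with compound for 48 or 72 hr at 37 °C.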
HEK cytotox: Cytotoxic Profiling in HEK 293 Cell Line of Diverse Libraries Using Quantitative High-Throughput Screening. HEK 293 viability, ATP luminescence (CellTiter-Glo), 48-72 h. Potency, µM (doses to about 115 µM), hits mostly inhibitors. hit rate 6.6% among 94,000. AID 1345083, 2018; note: nearly all actives have a fitted effect of over 60% in size
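ATP-coupled CellTiter-Glo luminescence served as viability read-out, recorded 10 min after reagent addition at room temperature. HEK 293 cells, 250 cells/well, had been incubated with pintool-transferred compound for 48 or 72 hr at 37 degree Celsius.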
hNpr1 antagonist: Natriuretic polypeptide receptor (hNpr1) antagonism - Primary qHTS; Atrial natriuretic peptide receptor 1 (Homo sapiens), P16066; HEK293 hNpr1 GloSensor cGMP, ANP-stimulated luminescence; Potency, µM (doses to about 46.3 µM), usual class: inhibitors; hit rate 1.6% among 76,000; AID 1347048, 2019; calls by dose curve; note: nearly all actives have a fitted effect of over 60% in size
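Compound pre-incubated 30 min at room temperature on GloSensor-loaded HEK293 cells stably carrying hNpr1 and the pGS-40F cGMP biosensor. Stimulation uses hNppA at 0.1 nM final; luminescence is taken at baseline and 20 min post-agonist.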
Luciferase inh: Firefly luciferase inhibition profiling of diverse chemical library using quantitative high-throughput screening. Luciferin 4-monooxygenase (Photinus pyralis), P08659. Potency, µM (doses to about 115 µM), hits mostly inhibitors. hit rate 2.5% among 76,000. purified P. pyralis luciferase, luminescence, biochemical; note: nearly all actives have a fitted effect of over 65% in size
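FLuc 10nM, D-luciferin 10uM, ATP 10uM, Mg acetate 10mM, Tris acetate pH 7.5, Tween/BSA; cpd qHTS; enzyme added last; CCD luminescence.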
GPT2 inh: Primary qHTS assay for inhibitors of Glutamate pyruvate transaminase 2 (GPT2); AID 1671188, 2021; Alanine aminotransferase 2 (Homo sapiens), Q8TD30; Recombinant GPT2, coupled pyruvate oxidase/HRP Amplex Red fluorescence; Potency, µM (highest dose often 57.7 µM), actives largely listed as inhibitors; hit rate 0.25% among 100,000; note: nearly all actives have a fitted effect of over 60% in size
Target sequence (Q8TD30 whole entry, looked up): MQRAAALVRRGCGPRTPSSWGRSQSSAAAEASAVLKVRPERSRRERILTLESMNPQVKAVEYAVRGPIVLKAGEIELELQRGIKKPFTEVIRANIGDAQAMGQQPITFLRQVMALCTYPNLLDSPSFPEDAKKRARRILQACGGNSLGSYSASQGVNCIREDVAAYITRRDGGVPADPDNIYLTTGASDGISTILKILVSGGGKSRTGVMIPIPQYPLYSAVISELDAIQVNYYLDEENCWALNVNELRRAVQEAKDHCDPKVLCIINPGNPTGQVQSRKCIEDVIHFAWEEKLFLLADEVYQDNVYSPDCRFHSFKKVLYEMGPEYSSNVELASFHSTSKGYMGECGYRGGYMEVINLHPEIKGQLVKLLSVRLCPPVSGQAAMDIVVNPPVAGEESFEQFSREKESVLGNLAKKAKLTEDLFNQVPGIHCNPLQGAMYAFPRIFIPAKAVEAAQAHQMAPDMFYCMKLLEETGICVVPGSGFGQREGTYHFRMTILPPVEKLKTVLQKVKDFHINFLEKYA
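Fluorescence read-out: pyruvate from GPT2 turnover coupled to pyruvate oxidase, HRP and Amplex Red (0.2mM ThPP, 0.2U/mL PO and HRP, 50uM Amplex final). Substrates 250uM a-KG, 2mM L-alanine; enzyme 10ng/uL; 30 min RT.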
Npr1 antag conf: Natriuretic polypeptide receptor (hNpr1) antagonism - Confirmation; shares compounds with hNpr1 antagonist; HEK293 hNpr1 cGMP GloSensor luminescence, ANP-stimulated; Potency, µM (series often up to 57.6 µM), usual class: inhibitors; hit rate 76% among 1,400; calls by dose curve; note: nearly all actives have a fitted effect of over 70% in size
Npr2 selectivity: Natriuretic polypeptide receptor (hNpr2) antagonism - Subtype selectivity assay. hit rate 67% among 1,400. Potency, µM (highest dose often 57.6 µM), hits mostly inhibitors. shares compounds with hNpr1 antagonist. HEK293 hNpr2 GloSensor cGMP luminescence, CNP-stimulated; calls by dose curve; note: nearly all actives have a fitted effect of over 70% in size
FLuc inh counter: Natriuretic polypeptide receptor (hNpr1) antagonism - Confirmation firefly luciferase (FLuc) inhibition counterscreen. Potency, µM (doses to about 57.6 µM), hits mostly inhibitors. shares compounds with hNpr1 antagonist. hit rate 0.7% among 1,400. purified FLuc enzyme, luminescence, Km substrate
GloSensor cGMP: Natriuretic polypeptide receptor (hNpr1) antagonism - Counterscreen GloSensor control cell line. HEK293 GloSensor cGMP, SNP-stimulated, luminescence. shares compounds with hNpr1 antagonist. hit rate 69% among 1,400. Potency, µM (titrated, usually from 57.6 µM), usual class: inhibitors; calls by dose curve; note: nearly all actives have a fitted effect of over 70% in size
Of the large screens only hits and unclear results are named; the others gave an inactive call (follow-up assays come after a bar, where shown). Sampled rows, rich in hits. Any-hit rate of the full collection: about 10%. Unless noted, calls come from the whole dose curve; as a rule, active = well fitted curve in the direction sought with a large enough effect; inconclusive = small, poorly fitted or top-dose-only effect, or another doubt; inactive = no such curve, though single readings can be large; an effect the other way counts as inactive or inconclusive.

Cc1[nH]c2ccc(Cl)cc2c1CCN(C)C	none (no result: NIH3T3 tox, HEK cytotox, hNpr1 antagonist, Luciferase inh)
COc1ccc(CN2CCC3(CC2)C(=O)Nc2ccccc23)cc1	none (no result: hNpr1 antagonist, Luciferase inh)
COc1cc2c(cc1Oc1cccc(N(C)C)c1)NC(=O)C21CCN(Cc2cccc(O)c2)CC1	NIH3T3 tox inconclusive, HEK cytotox 25µM, hNpr1 antagonist 11µM | Npr1 antag conf 19µM | Npr2 selectivity 22µM | FLuc inh counter inactive | GloSensor cGMP 17µM
COc1ccccc1C(=O)N1[C@H]2CC[C@@H]1c1cnc(-c3ccc(F)cc3)nc1C2	NIH3T3 tox inconclusive, HEK cytotox inconclusive, hNpr1 antagonist 8.9µM | Npr1 antag conf 17µM | Npr2 selectivity 15µM | FLuc inh counter inactive | GloSensor cGMP 12µM
CCn1nccc1C(=O)N1[C@H]2CC[C@@H]1c1cnc(-c3ccccc3)nc1C2	HEK cytotox inconclusive, hNpr1 antagonist 13µM | Npr1 antag conf 17µM | Npr2 selectivity 22µM | FLuc inh counter inactive | GloSensor cGMP 15µM
O=C(CC1CCCC1)N1[C@H]2CC[C@@H]1c1cnc(-c3ccc(F)cc3)nc1C2	HEK cytotox inconclusive, hNpr1 antagonist 4µM | Npr1 antag conf 4.3µM | Npr2 selectivity 6.1µM | FLuc inh counter inactive | GloSensor cGMP 4.3µM
CCC(CC)c1cc([C@H]2CN3CC[C@H]2C[C@@H]3CNC(=O)COc2ccccc2)nc(-c2ccncc2)n1	NIH3T3 tox 22µM, HEK cytotox 28µM, hNpr1 antagonist 11µM | Npr1 antag conf 17µM | Npr2 selectivity 17µM | FLuc inh counter inactive | GloSensor cGMP inactive
O=C(Cc1ccccc1)N1Cc2ccccc2CC2(CCCN2Cc2ccncc2)C1 (stereo unspecified)	HEK cytotox inconclusive (no result: hNpr1 antagonist, Luciferase inh)
Cn1nccc1C(=O)N1[C@H]2CC[C@@H]1c1cnc(-c3ccc(F)cc3)nc1C2	NIH3T3 tox inconclusive, HEK cytotox inconclusive, hNpr1 antagonist inconclusive
CCCS(=O)(=O)N1[C@H]2CC[C@@H]1c1cnc(-c3ccc(F)cc3)nc1C2	NIH3T3 tox inconclusive, HEK cytotox inconclusive, hNpr1 antagonist 18µM | Npr1 antag conf 17µM | Npr2 selectivity 19µM | FLuc inh counter inactive | GloSensor cGMP 14µM
COc1cc2c(cc1Oc1cccc(N(C)C)c1)NC(=O)C21CCN(Cc2ccccc2)CC1	NIH3T3 tox 25µM, HEK cytotox 28µM, hNpr1 antagonist 11µM | Npr1 antag conf 17µM | Npr2 selectivity 19µM | FLuc inh counter inactive | GloSensor cGMP 9.7µM
COCCOCC(=O)N1[C@H]2CC[C@@H]1c1cnc(-c3ccc(F)cc3)nc1C2	NIH3T3 tox inconclusive
CCCNC1CNC1	none (no result: hNpr1 antagonist, Luciferase inh)
CCOC(=O)CCNC(=O)N1[C@H]2CC[C@@H]1c1cnc(-c3ccc(F)cc3)nc1C2	HEK cytotox inconclusive (no result: hNpr1 antagonist, Luciferase inh)
Cc1sc2c(c1C)C(c1ccc(Cl)cc1)=N[C@@H](CC(N)=O)c1nnc(C)n1-2	none (no result: NIH3T3 tox, HEK cytotox, hNpr1 antagonist, Luciferase inh)
O=C(c1ccsc1)N1[C@H]2CC[C@@H]1c1cnc(-c3ccc(F)cc3)nc1C2	HEK cytotox 40µM, hNpr1 antagonist 8.9µM | Npr1 antag conf 14µM | Npr2 selectivity 11µM | FLuc inh counter inactive | GloSensor cGMP 12µM
CCCN(CCC)[C@@H]1CCc2ccc3[nH]c(C#N)cc3c2C1	none (no result: NIH3T3 tox, HEK cytotox, hNpr1 antagonist, Luciferase inh)
O=C(Cc1ccc(Cl)cc1)N1Cc2ccccc2CC2(CCCN2CC2CCNC2)C1 (stereo unspecified)	NIH3T3 tox 16µM, HEK cytotox 28µM (no result: hNpr1 antagonist, Luciferase inh) | Npr1 antag conf 22µM | Npr2 selectivity 6.1µM | FLuc inh counter inactive | GloSensor cGMP inactive
